High-throughput results: PubChem, National Center for Advancing Translational Sciences (NCATS)
SARS PLP yeast – qHTS of Yeast-based Assay for SARS-CoV PLP. AID 485353, 2010. 330,000 compounds, 0.19% hits. S. cerevisiae expressing SARS-CoV PLpro, growth rescue. Potency, µM (series often up to 32.9 µM), for inactives: at the top dose activity, positive = growth rescue, most hits filed as activators; note: potency is the fitted concentration of half-maximal effect; 0% is about no effect; nearly all actives have a fitted effect of over 55% in size
NS1 inh – qHTS Assay for Inhibitors of Influenza NS1 Protein Function; Potency, µM (top dose mostly 46.1 µM), for inactives: at the top dose activity, positive = more growth; 270,000 compounds, 0.4% hits; note: potency is the fitted concentration of half-maximal effect; actives are rising curves; nearly all actives have a fitted effect of over 50% in size
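Growth recovery, yeast-based: influenza A NS1 expressed in S. cerevisiae causes slow growth, and suppressors are detected by OD600. The parent strain without NS1 is used as positive control.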
CHX counter – Cycloheximide Counterscreen for Small Molecule Inhibitors of Shiga Toxin; 300,000 compounds, 12% hits; max response, %; cell reporter, cycloheximide protein synthesis inhibition counterscreen; in the data active = max response mostly above about 13%, no sharp cut-off; inactive = mostly below about 14%; note: read at 38.3 µM for the half of the compounds with a filed dose; 0% is about no effect
Shiga toxin inh – A qHTS for Small Molecule Inhibitors of Shiga Toxin. inhibition, % at 38.7 µM. Vero cells, Shiga toxin protein synthesis inhibition reporter. 290,000 compounds, 9.2% hits; in the data active = inhibition mostly above about 28%, no sharp cut-off; inactive = mostly below about 43%; note: 0% is about no effect
Active calls of the source: *; ? = inconclusive; nt = not tested or not shown. The list is not random: actives were taken first. Their share in the collection is about 12%. Unless noted, calls come from the whole dose curve.

SMILES	SARS PLP yeast	NS1 inh	CHX counter	Shiga toxin inh
CCn1cc(/C=N/NC(=O)c2ccc3c(c2)OCO3)cn1	16%	-23%	35*	24
Nc1ccccc1Oc1ccc2ccccc2c1	-4%	nt	14	42*
Cc1ccc(NCc2nc3ccccc3n2C)cc1	-3%	?	49*	95*
Cc1cc(C(=O)N/N=C/c2ccc([N+](=O)[O-])s2)c2ccccc2n1	-5%	-2%	-2	1
Cc1ccccc1NC(=S)Nc1cccc2cnccc12	-20%	nt	24*	54*
Cc1ccc(N2C(=O)CC(Sc3nc4ccccc4o3)C2=O)cc1Cl (stereo not drawn)	-30%	-5%	6	4
CC(=O)Nc1ccc(SCCCC(=O)c2ccccc2)cc1	-30%	-40%	29*	72*
COC1=C(Nc2ccc(C)cc2)C(=O)c2ccccc2C1=O	-24%	-5%	53*	102*
Cc1cc(NC(=O)c2cc3ccccc3o2)ccc1NC(=O)c1ccccc1	-9%	3%	13*	53
O=C(Cc1ccc(-n2c(=O)[nH]c3ccsc3c2=O)cc1)NCc1cccnc1	12%	6%	-1	-10
Cc1ccccc1-c1ncc(CN2CCN(C3CCCC3)C(CCO)C2)cn1 (stereo not drawn)	1%	5%	7	39
Cc1c(C)n(CCc2ccccc2)c2ncnc(NCCCO)c12	1%	-7%	48*	102*
CCOC(=O)CN(C(=O)CSc1nnc(CNc2ccc(F)cc2)n1C)c1ccccc1	0%	-3%	-2	9
O=C1N/C(=N/Nc2ccccc2)S/C1=C\c1ccccc1	-41%	-158%	22*	37
Cc1noc(C)c1COc1ccccc1C(=O)NNC(=O)C(C)Oc1ccccc1F (stereo not drawn)	-6%	nt	nt	nt
CCOC(=O)C1CCN(Cc2oc(CO)cc(=O)c2O)CC1	16%	-5%	15	33*
Cc1ccc(OCC(=O)NCCNC(=O)c2cccnc2)cc1C	0%	2%	-3	-5
Cc1cccc2sc(NS(C)(=O)=O)nc12	0%	8%	1	-3
C/C(=N\NC(=O)C1COc2ccccc2O1)c1ccc(C)o1 (stereo not drawn)	2%	-2%	-4	-9
C/C(=N\Nc1nc(Cl)c(Cl)cc1Cl)c1ccc(S(=O)(=O)NCc2ccco2)cc1	-19%	-16%	69*	122*
CS(=O)(=O)Nc1cccc(C2=NN(S(C)(=O)=O)C(c3ccccc3)C2)c1 (stereo not drawn)	1%	nt	9	27
CCOc1ccccc1/C=C/c1onc(C)c1S(=O)(=O)N1CCC(C(=O)N2CCCCCC2)CC1	5%	28%	-2	-7
O=C(Nc1ccc(Cl)cc1-c1nc2ccccc2s1)c1ccco1	3%	-6%	13	79*
CCn1c(SCC(N)=O)nnc1C(C)C	1%	nt	-2	-13
CC1CCN(C(=O)c2ccc3c(c2)OCCO3)CC1	2%	4%	46*	55*
SMILES	SARS PLP yeast	NS1 inh	CHX counter	Shiga toxin inh
COc1ccccc1OCC(=O)NCc1ccco1	-4%	-8%	8	24
CCOC(=O)CSc1nc2ccc(C)cc2cc1C#N	-3%	-5%	59*	80*
Cc1cc(C)c2c(N)c(C(=O)c3ccc(Cl)c(Cl)c3)sc2n1	-3%	nt	21	82*
C/C(CC(=O)Nc1ccccn1)=N\NC(=O)c1ccncc1	2%	-7%	-5	-3
CCN(C(=O)COC(=O)/C=C/c1cnc2ccccc2n1)c1ccccc1	-1%	nt	8	10
COc1cccc(CN(C)C(=O)c2ccc3c(=O)n4c(nc3c2)CCC4)c1OC	0%	-2%	36*	69
O=C1c2ccccc2C(Nc2ccc(F)c(Cl)c2)N1Cc1ccco1 (stereo not drawn)	-27%	-100%	0	-12
CCOc1ccc(CCNC(=O)c2nnc(CS(=O)(=O)c3ccccc3)o2)cc1OCC	6%	11%	-4	-5
CN1C(=O)C(=O)/C(=C(/O)c2ccccc2)C1c1ccc([N+](=O)[O-])cc1 (stereo not drawn)	8%	29%	2	-7
Cc1nc(NC(=O)CSc2nnnn2Cc2ccccc2)sc1C	-9%	-9%	28*	75*
O=C(NC(=S)Nc1cc([N+](=O)[O-])ccc1Cl)c1ccccc1	8%	-7%	41*	62*
Cc1ccc(CSc2nc3c(cc2C#N)CCC3)cc1	3%	11%	-3	12
O=C(COC(=O)CCC(=O)c1ccc(Cl)cc1)NCc1ccco1	-3%	nt	5	24
Cc1ccc(C(=O)NN2C(=O)C3C(C2=O)C2C=CC3C23CC3)cc1 (stereo not drawn)	0%	nt	-4	10
CCOC(=O)C(CCc1ccccc1)NC(C)C(=O)N1Cc2cc(OC)c(OC)cc2CC1C(=O)O (stereo not drawn)	nt	nt	-2	-5
COc1ccccc1C(=O)Nc1nnc(-c2ccco2)s1	-13%	-129%	42*	133*
CS(=O)(=O)N1N=C(c2ccco2)CC1c1ccc(Br)cc1 (stereo not drawn)	24%	1%	21*	19
CC(=O)N1N=C(c2cccc(NS(C)(=O)=O)c2)CC1c1ccc2c(c1)OCO2 (stereo not drawn)	8%	7%	13*	42
Cc1cccc(NC(=O)N2CCCc3ccccc32)c1C	5%	-9%	36*	46
COc1ccc(N(C)S(=O)(=O)c2cccc(C(=O)NC3CCC(C)CC3)c2)cc1 (stereo not drawn)	2%	-11%	16*	52
O=C(NCCC1=CCCCC1)c1ccc(=O)oc1	-2%	-14%	-3	-3
COCCN1C=C(C(=O)OC)C(c2ccc3c(c2)OCO3)C(C(=O)OC)=C1	10%	0%	-4	-11
COc1ccc(NC(=O)CCCn2cc([N+](=O)[O-])cn2)cc1	10%	nt	7	-11
O=C(c1ccc(Cl)c(S(=O)(=O)NCc2cccnc2)c1)N1CCCC1	0%	nt	nt	nt
COc1ccccc1OCCCn1c(=O)oc2ccc(C)cc21	-1%	-46%	-3	47
SMILES	SARS PLP yeast	NS1 inh	CHX counter	Shiga toxin inh
CC(=NCCCN(C)C)C1=C(O)c2ccccc2C1=O	-1%	-3%	31	84
Cc1ccc(-n2c(C)cc(C(=O)CSc3nnnn3C)c2C)cc1	-14%	-47%	53*	66*
CN1CCN(CCOc2ccc(Cc3ccccc3)cc2)CC1	-3%	-6%	9	-4
c1ccc(-c2nnc(SCc3cn4ccsc4n3)o2)cc1	5%	-70%	30*	93*
O=C(CSc1nnc(-c2ccccn2)n1Cc1ccccc1)NC1CCCC1	4%	-3%	9	-23
CC1(C)CC(NCc2cccc([N+](=O)[O-])c2)CC(C)(C)N1	1%	-1%	17*	36
N#Cc1c(NC(=O)c2ccccc2)sc2c1CCC2	7%	2%	46*	196*
CCCCOc1ccc2c(c1)C(=O)c1cc(O)ccc1-2	-5%	-30%	29*	93*
CCOC(=O)c1ccc(CSc2ncn[nH]2)o1	-3%	0%	-2	2
CCC(=O)NC(=S)Nc1ccc2oc(-c3ccc(OC)cc3)nc2c1	0%	8%	15	24
CC(C)C(C(=O)Nc1nccs1)N1C(=O)c2ccccc2C1=O (stereo not drawn)	0%	2%	-4	-16
O=C(c1ccc(C(F)(F)F)cc1)C1CCCN(C(=O)CN2C(=O)CSC2=O)C1 (stereo not drawn)	0%	0%	25*	53*
